Source: the supplement of paper PMC10646978
± gives the standard deviation.

Key:
Conditions in all cases: modulator concentration 10 µM
[1] = tested on: RAW-Dual (murine macrophage reporter line); experiment: NF-kB reporter (SEAP) activity fold change vs agonist alone; higher = enhanced NF-kB activity
Summary of the method: (§1)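 In 384-well plates holding 50 000 RAW-Dual murine macrophage reporter cells per well, compound at 10 μM final was pre-incubated for 1 hour at 37 °C, after which a PRR agonist was added overnight. Supernatant SEAP read with QUANTI-Blue at 620 nm absorbance reported NF-κB, and Lucia luciferase read with QUANTI-Luc luminescence reported IRF. Fold change values come from dividing each reporter signal by the mean of agonist-only control wells on the same plate, averaged over replicate plates with propagated errors.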

[2] = tested on: RAW-Dual (murine macrophage reporter line); experiment: IRF reporter (Lucia luciferase) activity fold change vs agonist alone; higher = enhanced IRF activity
Summary of the method: as §1

[3] = tested on: RAW-Dual (murine macrophage reporter line); experiment: viability score (confluency relative to resting cells, overnight) (fraction); higher = more viable, active = viable (0.7 or more)
Summary of the method: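 In 384-well plates, RAW-Dual macrophages received compound at a final 10 μM overnight. Two confluency masks were then made with IncuCyte software from IncuCyte images of all imaged wells. The viability score is defined as confluency relative to resting cells. Passing the cutoff required both masks to lie above 70% of resting cells.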

[4] = agonist: CpG ODN 1826 0.5 ug/mL

Structure (SMILES)	NF-kB reporter [1, 4]	NF-kB reporter ([1]; agonist: LPS 0.1 ug/mL)	NF-kB reporter ([1]; agonist: MPLA […])	IRF reporter ([2]; agonist: 3'3'-cGAMP 10 ug/mL)	IRF reporter ([2]; agonist: LPS 0.1 ug/mL)	IRF reporter ([2]; agonist: MPLA […])	viability score [3]
Cc1cc(NC2CCCC2)nc2ccccc12	0.798 ± 0.21	1.48 ± 0.12	1.91 ± 0.27	1.12 ± 0.068	1.88 ± 0.28	2.72 ± 0.43	0.608 (inactive)
COc1ccc(C2Nc3ccc(C(=O)c4ccccc4)cc3NC3=C2C(=O)CCC3)c(OC)c1 (stereo unspecified)	0.77 ± 0.06	0.844 ± 0.04	1.08 ± 0.095	0.933 ± 0.047	1.41 ± 0.11	1.58 ± 0.17	1.01 (active)
O=C1CC(c2ccc(O)cc2)Oc2cc(O)cc(O)c21 (stereo unspecified)	1.31 ± 0.34	1.27 ± 0.17	1.21 ± 0.077	0.746 ± 0.031	1.09 ± 0.14	1.13 ± 0.11	1 (active)
NC(=O)CSc1nc(O)cc(=O)n1-c1ccccc1F	0.987 ± 0.16	1.06 ± 0.088	1.09 ± 0.11	0.978 ± 0.048	1.39 ± 0.26	1.23 ± 0.13	1.01 (active)
CCOC(=O)Nc1ccc(NCc2ccc(F)cc2)nc1N.O=C(O)/C=C/C(=O)O	1.21 ± 0.16	1.3 ± 0.34	0.885 ± 0.05	0.678 ± 0.043	1.3 ± 0.23	1.12 ± 0.09	0.977 (active)
Cc1ccc(S(=O)(=O)n2cnc3ccccc32)cc1	1.11 ± 0.091	1.04 ± 0.071	1.02 ± 0.041	0.861 ± 0.12	1.07 ± 0.09	0.993 ± 0.14	0.998 (active)
CCOC(=O)Cc1cc(OC)c(OC)cc1C(C)=NNc1ccccc1	0.719 ± 0.056	0.831 ± 0.12	0.98 ± 0.085	0.816 ± 0.055	1.13 ± 0.065	1.09 ± 0.15	1 (active)
CCCCOc1ccc(C(=O)Nc2cc(-c3nc4ccccc4o3)ccc2OC)cc1	1.08 ± 0.066	1.08 ± 0.089	0.965 ± 0.025	0.965 ± 0.042	1.06 ± 0.049	1.02 ± 0.098	1 (active)
Clc1ccc(C=NN2CCN(C(c3ccccc3)c3ccccc3)CC2)cc1	1.06 ± 0.087	1.02 ± 0.087	0.928 ± 0.025	1.02 ± 0.051	1.05 ± 0.049	0.962 ± 0.1	0.996 (active)
CCOCCn1c(C2CCN(CCc3ccc(C(C)(C)C(=O)O)cc3)CC2)nc2ccccc21	1.29 ± 0.34	0.976 ± 0.065	1 ± 0.098	0.925 ± 0.034	1.08 ± 0.13	1.04 ± 0.13	0.521 (inactive)
Clc1cnc(NC2CCN(c3ncnc4c3CCCC4)CC2)nc1	0.969 ± 0.043	1.08 ± 0.089	1.55 ± 0.24	0.698 ± 0.032	1.16 ± 0.21	1.29 ± 0.47	0.954 (active)
Cc1nnc(C(=O)NC(C)(C)c2nc(C(=O)NCc3ccc(F)cc3)c(O)c(=O)n2C)o1	1.08 ± 0.19	1.09 ± 0.13	0.935 ± 0.056	0.878 ± 0.029	1.27 ± 0.15	0.988 ± 0.076	0.992 (active)
NC(=O)NCC(N)C(=O)O (stereo unspecified)	0.988 ± 0.082	1.02 ± 0.09	0.969 ± 0.022	0.959 ± 0.053	0.963 ± 0.12	1.02 ± 0.1	0.994 (active)
